FLuc modulator: inhibits or activates purified firefly luciferase, miR-21 counter-screen | Potency, µM (highest dose often 57.5 µM), inactives show top-dose activity change, negative = inhibition, actives largely listed as inhibitors | hit rate 6.9% among 360,000 | AID 588342 | purified FLuc, Km substrates, luminescence inhibition | P08659;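 further: plate controls were vehicle for no effect and reference inhibitor for full effect; nearly all actives have a fitted effect of over 55% in size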
Target sequence (P08659 whole entry, looked up): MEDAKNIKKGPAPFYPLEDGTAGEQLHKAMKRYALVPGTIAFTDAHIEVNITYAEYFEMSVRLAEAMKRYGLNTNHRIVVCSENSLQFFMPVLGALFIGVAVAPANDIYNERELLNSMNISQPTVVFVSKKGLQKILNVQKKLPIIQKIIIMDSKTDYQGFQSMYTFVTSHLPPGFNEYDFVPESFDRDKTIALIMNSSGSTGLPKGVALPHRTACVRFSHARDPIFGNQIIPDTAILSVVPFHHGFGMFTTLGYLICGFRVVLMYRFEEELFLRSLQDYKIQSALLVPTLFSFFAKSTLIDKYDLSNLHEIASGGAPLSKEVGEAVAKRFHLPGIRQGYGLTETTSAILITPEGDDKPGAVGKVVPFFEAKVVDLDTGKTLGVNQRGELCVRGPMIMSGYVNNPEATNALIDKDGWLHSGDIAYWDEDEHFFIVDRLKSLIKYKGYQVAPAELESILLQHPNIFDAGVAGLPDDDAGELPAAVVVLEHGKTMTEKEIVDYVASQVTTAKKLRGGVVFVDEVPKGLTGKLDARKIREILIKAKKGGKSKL
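Purified P. pyralis luciferase, 10 nM final, with Km-level 10 uM D-luciferin and 10 uM ATP in 50 mM Tris acetate pH 7.5, 10 mM Mg acetate, 0.01% Tween-20, 0.05% BSA; 6-point qHTS titration about 60 µM downward; luminescence read.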
ELG1 genotox: genotoxicity induction in ELG1-luciferase HEK293T cells. HEK293T ELG1-luciferase reporter, luminescence, 16 h. Potency, µM (titrated, usually from 46 µM), for inactives: top-dose activity change, positive = activation, usual class: activators. hit rate 1.3% among 330,000; further: % of control where 0% means no effect; nearly all actives have a fitted effect of over 60% in size
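Screening used a luciferase reporter fused to human ELG1 in HEK293T cells. Luminescence was read on a CCD plate imager after 16 hr exposure and 30 min ONE-Glo incubation.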
ELG1 repair inh: ELG1-dependent DNA repair inhibition. HEK293T ELG1-luciferase reporter, luminescence, 16 h; DNA damage induced by 5-fluorouridine. Potency, µM (top dose mostly 46.1 µM), for inactives: at the top dose activity change, negative = inhibition, usual class: inhibitors. hit rate 2.3% among 330,000. AID 504467; further: on the % scale 0 is the no-effect control and ±100 the full control effect; nearly all actives have a fitted effect of over 55% in size
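DMSO vehicle served as the neutral condition. Each well held 2,000 cells given 5-fluorouridine plus compound; after 16 hr at 37 °C/5% CO2, ONE-Glo was added and luciferase measured 30 min later.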
NPC1 promoter act: activators of NPC1 promoter; AID 485313; hit rate 2.4% among 320,000; Huh7 NPC1 promoter luciferase reporter, 24 h; Potency, µM (titrated, usually from 9.22 µM), for inactives: at the top dose activation, usual class: activators; further: % of control where 0% means no effect; nearly all actives have a fitted effect of over 60% in size
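Luminescence from an NPC1 promoter-driven luciferase reporter in stably transfected Huh7 cells was measured after 24 h compound treatment at 37 °C, followed by 10 min ambient incubation with luciferase detection reagent.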
SMN2 splice up: enhancers of SMN2 splice variant expression | hit rate 2.8% among 210,000 | Potency, µM (titrated, usually from 46.1 µM), for inactives: top-dose activity change, positive = activation, hits mostly activators | HEK293 SMN2-luciferase splicing reporter, luminescence, 30-36 h; further: % of control where 0% means no effect; nearly all actives have a fitted effect of over 55% in size
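HEK293 cells carry an SMN2 minigene-luciferase reporter in which exon 7 inclusion puts luciferase in frame. Cells were seeded at 2000 cells/well, attached for 10-12 hours, then exposed to compounds for 30-36 hours at 37C before ONE-Glo luminescence.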
Rab9 prom act: activators of Rab9 promoter | Potency, µM (doses to about 9.22 µM), for the others: at the highest dose activation, negative = inhibition, most hits filed as activators | Huh7 Rab9 promoter-luciferase reporter, luminescence, 24 h | AID 485297 | hit rate 2.8% among 320,000; further: % of control where 0% means no effect; nearly all actives have a fitted effect of over 60% in size
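Stable Rab9-luc Huh7, 1500 cells/well, 2 h settle; cmpd in DMSO, 24 h, 37 °C/5% CO2; luciferase reagent 10 min RT; luminescence.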
Active calls of the source: *; ? = inconclusive; / = no result shown; [ ] = another dose, or the depositor's remark. Most compounds without a hit are left out; they make up all but 9.4% or so of the library. The call rests on the fitted dose curve; in most records, active means well fitted curve in the direction sought with a large enough effect; inconclusive means small, poorly fitted or top-dose-only effect, or another doubt; inactive means no such curve, though single readings can be large; an effect the other way counts as inactive or inconclusive. Potency means the concentration at half of the fitted maximal effect.

SMILES	FLuc modulator	ELG1 genotox	ELG1 repair inh	NPC1 promoter act	SMN2 splice up	Rab9 prom act
CCOCCCNC(=O)c1cc(=O)[nH]c2ccc(S(=O)(=O)N3CCCC3)cc12	3%	/	/	/	-3%	/
Cc1ccccc1OCC(=O)Nc1cccc(N(C)S(C)(=O)=O)c1	?	4%	?	13%	23%	19%
COc1ccc(-c2ccc(CCC(=O)O)n2CC(=O)Nc2cccc(Cl)c2C)cc1	?	/	/	/	-2%	/
Cc1cccc(C(=O)Nc2sc3c(c2C#N)CCCCC3)c1	0.95µM*	?	?	0.5µM*	2µM*	1.3µM*
Cc1ccc(OCc2nc(-c3ccc(C(=O)N4CCN(c5ccccc5F)CC4)cc3)oc2C)cc1	-10%	/	/	/	/	/
Cc1ccc(NC(=O)c2ccc3c(=O)n4c(nc3c2)CCCCC4)nc1	?	-2%	0%	28%	/	?
Cc1nnc(SCC(=O)NC(=O)Nc2ccc3c(c2)OCCO3)n1N	17µM*	3%	?	?	/	1.8µM*
CN(C)S(=O)(=O)n1cc(/C=C(\NC(=O)c2ccccc2Cl)C(=O)NCCCn2ccnc2)c2ccccc21	?	-10%	21µM*	-6%	12%	-5%
Cc1ccc(C2(C)NC(=O)N(CC(=O)Nc3ccc(-c4nc5ccc(C)cc5s4)cc3)C2=O)cc1 (configuration not stated)	2.4µM*	?	?	1.8µM*	/	?
Clc1ccc(OCCCN2CCCCC2)c(Br)c1	15µM*	9%	?	?	?	?
CC[n+]1cccc(-c2nc3ccccc3s2)c1	27µM*	4%	-13%	1%	-20%	-1%
c1coc(C2=Nc3cccc4cccc(c34)N2)c1	?	-5%	11%	13%	-37%	20%
O=C(CSc1nc2c(c(=O)n1-c1ccccc1)SCC2)N1CCN(c2ccccc2)CC1	2%	-7%	23µM*	-3%	-23%	2%
C[C@H](NS(=O)(=O)c1ccc(Cl)cc1)C(=O)OCC(=O)NC(=O)Nc1ccc2c(c1)OCCO2	17µM*	?	?	19%	?	21%
Clc1ccc2c(c1)C1OCCC1C(c1ccco1)N2 (configuration not stated)	?	?	?	?	13µM*	4.5µM*
CN(C(=O)CSc1nc2ccc(Cl)cc2[nH]1)C1CCS(=O)(=O)C1 (configuration not stated)	/	0%	3%	/	/	/
O=C(COc1ccc(Cl)cc1Br)Nc1ccncc1	9.5µM*	?	?	?	/	2%
c1ccc(N2CCN(c3ncnc4c3oc3ccccc34)CC2)cc1	-10%	-23%	?	3%	-17%	-1%
CCCOc1ccc(C(=O)Nc2ccc(N(C)C)cc2)cc1	0.76µM*	5.6µM*	?	15%	92%	?
CCCc1cc(C(=O)Nc2ccc(CC)cc2)no1	4.8µM*	?	?	3.2µM*	/	1.6µM*
O=C(/C=C/c1ccc2c(c1)OCO2)c1ccc[nH]1	2.1µM*	?	?	3.2µM*	16µM*	?
CN(C)c1ccc(/C=C/C(=O)c2ccc3c(c2)OCCO3)cc1[N+](=O)[O-]	9.5µM*	17%	24%	10%	-17%	13%
Cc1cc(C(=O)NCC(=O)OCC(=O)N(C(C)C)C(C)C)ccc1[N+](=O)[O-]	0%	1%	10%	3%	13µM*	1%
Cc1ccc(NC(=O)C2CCCN(c3ncnc4c3nc3n4CCCCC3)C2)c(Br)c1 (configuration not stated)	3%	/	/	/	/	/
CC1CCC(=C(C#N)C(=O)Nc2cccc(Cl)c2)CC1 (configuration not stated)	24µM*	-1%	30%	-1%	-11%	-6%
SMILES	FLuc modulator	ELG1 genotox	ELG1 repair inh	NPC1 promoter act	SMN2 splice up	Rab9 prom act
O=C(CSC1=NCCS1)N1CCc2ccccc21	13µM*	8.2µM*	?	?	?	4µM*
Cc1ccc(/C=N/NC(=O)c2cccs2)o1	17µM*	14%	?	16%	9%	2%
O=C(CN1CCOCC1)N/N=C/c1ccc(-c2ccc(C(=O)O)cc2)o1	-12%	-1%	9%	-2%	/	-1%
Cc1ccc(N/N=C2\CS(=O)(=O)N(C)c3ccsc32)cc1	12µM*	17%	?	3.5µM*	0.89µM*	?
COc1ccc(OC)c(NC(=O)CCn2c(=S)[nH]c3ccccc3c2=O)c1	1%	1%	10%	-4%	/	-1%
O=C(O)c1cccc(NC(=O)c2ccccc2NC(=O)c2ccccc2F)c1	11µM*	0%	3%	-2%	/	13%
CC[C@]12c3[nH]c4ccc(Cl)cc4c3CCN1C(=O)[C@@H](CC(=O)NCc1cccc(C(F)(F)F)c1)C[C@@H]2C(=O)N1CCN(C(=O)c2ccco2)CC1	/	2%	13µM*	/	/	/
COC(=O)N1CCC[C@@]2(CCN(c3ccccc3)C2)C1	/	/	/	/	-20%	/
COc1cccc(NC(=O)Cc2nnc(SCCOc3ccccc3)n2C)c1	-3%	-10%	-3%	-3%	4%	-3%
CC(=O)Nc1ccc(C(=O)NCCc2ccccc2)cc1	?	?	?	?	16µM*	?
C=CCn1c(=O)c2ccccc2n2c(SCC(=O)Nc3sc(C(=O)N(CC)CC)c(C)c3C(=O)OCC)nnc12	-5%	0%	21µM*	4%	-19%	0%
COc1ccc(C(c2c(O)cc(C)n(Cc3ccco3)c2=O)N2CCN(c3ccccc3)CC2)cc1 (configuration not stated)	-20%	/	/	/	/	/
Cc1ccc(C(=O)O/N=C(\N)Cc2cccc3ccccc23)cc1	-8%	-10%	17%	0%	/	8%
CN(C)c1ccc(N=Nc2ccc(S(N)(=O)=O)cc2)cc1	2.7µM*	21µM*	?	1µM*	/	2.8µM*
COc1cccc(NC(=O)COc2ccccc2C(N)=O)c1	2.4µM*	7.9µM*	?	2.8µM*	4µM*	2µM*

From PubChem
